Results from PubChem BioAssay.
Inconclusive results are not listed. The source made the active and inactive calls.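 Rule for the calls, unless noted: active = normalized viability below 100% at a tested concentration; inactive = the rest.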

Legend:
[1] = growth inhibition of DIPG glioma cells, dose response, cell-based, JHH-DIPG-1, MIPE4.0, CellTiter-Glo, qHTS (AID 1347062; cut-off not given, nearly all actives have AC50 up to about 27 µM;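 for AC50: cells exposed to compound for two days before readout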); settings: JHH-DIPG-1 viability, CellTiter-Glo ATP luminescence
[2] = SU-DIPG-VI glioma cell viability, MIPE4.0 library, CellTiter-Glo luminescence, qHTS (AID 1347066; cut-off not given, nearly all actives have AC50 up to about 30 µM;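 note: cells exposed to compound for 48 hours before readout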); settings: CellTiter-Glo ATP luminescence
[3] = JHH-DIPG-1 glioma cell viability, MIPE5.0 library, CellTiter-Glo luminescence, qHTS (AID 1347067; cut-off not given, nearly all actives have AC50 up to about 26 µM;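 note: cells exposed to compound for 48 hours before readout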); settings: JHH-DIPG-1 glioma viability, CellTiter-Glo ATP luminescence
[4] = SU-DIPG-XXV glioma cell viability, MIPE5.0 library, qHTS (AID 1347068; cut-off not given, nearly all actives have IC50 up to about 30 µM;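 for IC50: cells exposed to compound for 48 hours before viability readout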)
[5] = sensitizers of A549 cells to miR-34 induction, primary screen, imaging, A549 dox-inducible miR-34, nuclei and caspase counts (AID 1347080;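 active = compounds whose cell count with miR-34 switched on is under 0.7 times the count with it off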); settings: A549 miR-34 inducible, Hoechst nuclei count, 48 h
[6] = survival rescue of mitochondrial mutant cells in low glucose, primary screen, MELAS cybrids, Rieske KO mouse fibroblasts, CellTiter-Glo (AID 1508586;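 active = mean z-score across replicates of 1.96 or higher in either the MELAS or the Rieske mutant cell line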;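 note: z relative to plate mean and SD of compound and empty wells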)
[7] = ovarian cancer cell viability with rucaparib, profiling panel, oncology-focused library, rucaparib conditional (AID 1508598); settings: patient-derived ovarian cancer cells, CellTiter-Glo viability, 144 h, stronger effect = lower value
[8] = growth inhibition of DIPG glioma cells, dose response, cell-based, SU-DIPG-XIII, MIPE5.0, CellTiter-Glo, qHTS (AID 1347064; cut-off not given, nearly all actives have AC50 up to about 23 µM;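 for AC50: cells exposed to compound for 48 hours before the viability read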); settings: SU-DIPG-XIII viability, CellTiter-Glo ATP luminescence
[9] = viability loss in pontine glioma line – cell-based, SU-DIPG-XXV, MIPE5.0, CellTiter-Glo, qHTS, dose response (AID 1347065; cut-off not given, nearly all actives have AC50 up to about 26 µM;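 note: cells exposed to compound for 48 hours before ATP readout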); settings: CellTiter-Glo ATP luminescence
[10] = growth inhibition of DIPG glioma cells, dose response, cell-based, SU-DIPG-IV, MIPE4.0, CellTiter-Glo, qHTS (AID 1347063; cut-off not given, nearly all actives have AC50 up to about 30 µM;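 note: compound exposure lasted 48 hours before the viability readout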); settings: SU-DIPG-IV viability, CellTiter-Glo ATP luminescence
[11] = modifiers of HSF1 nuclear foci, imaging, Selleck Cancer Library (AID 1347162; in the data active = plate-normalised HSF1 focus index below about 0.46); settings: human cells, at 10 µM; SSMD: measured here: HSF1 foci SSMD mean; cell count: measured here: cell number; plate-normalised HSF1 focus index: stronger effect = lower value
[12] = stronger effect = lower value, cell number ratio, induced over uninduced
[13] = measured here: relative caspase fold change +Dox/-Dox
[14] = measured here: total cells with miR-34 induction, stronger effect = lower value
[15] = measured here: total cells without miR-34 induction
[16] = MELAS cybrid survival, CellTiter-Glo 48 h, stronger effect = higher value
[17] = Rieske KO mouse fibroblast survival, CellTiter-Glo 72 h
[18] = at 0.000305 µM, OCI-C5x cells, with rucaparib 10 µM, 100% = cells with rucaparib alone
[19] = at 0.000305 µM, OCI-C5x cells, without rucaparib
[20] = at 0.000305 µM, OCI-P5x cells, with rucaparib 20 µM, 100% = cells with rucaparib alone
[21] = at 0.000305 µM, OCI-P5x cells, without rucaparib
[22] = at 0.00122 µM, OCI-C5x cells, with rucaparib 10 µM, 100% = cells with rucaparib alone
[23] = at 0.00122 µM, OCI-C5x cells, without rucaparib
[24] = at 0.00122 µM, OCI-P5x cells, with rucaparib 20 µM, 100% = cells with rucaparib alone
[25] = at 0.00122 µM, OCI-P5x cells, without rucaparib
[26] = at 0.00488 µM, OCI-C5x cells, with rucaparib 10 µM, 100% = cells with rucaparib alone
[27] = at 0.00488 µM, OCI-C5x cells, without rucaparib
[28] = at 0.00488 µM, OCI-P5x cells, with rucaparib 20 µM, 100% = cells with rucaparib alone
[29] = at 0.00488 µM, OCI-P5x cells, without rucaparib
[30] = at 0.0195 µM, OCI-C5x cells, with rucaparib 10 µM, 100% = cells with rucaparib alone
[31] = at 0.0195 µM, OCI-C5x cells, without rucaparib
[32] = at 0.0195 µM, OCI-P5x cells, with rucaparib 20 µM, 100% = cells with rucaparib alone
[33] = at 0.0195 µM, OCI-P5x cells, without rucaparib
[34] = at 0.0781 µM, OCI-C5x cells, with rucaparib 10 µM, 100% = cells with rucaparib alone
[35] = at 0.0781 µM, OCI-C5x cells, without rucaparib
[36] = at 0.0781 µM, OCI-P5x cells, with rucaparib 20 µM, 100% = cells with rucaparib alone

With `CCOc1cc(N2CCC(O)CC2)ccc1Nc1ncc2c(n1)N(C)c1ccccc1C(=O)N2C` the AC50 [1] was 7.43 µM (active), the outcome [2] was “inactive” and the AC50 [3] was 20.9 µM (active). For the same molecule, the IC50 [4] was 18.6 µM (active), the fold change [5, 12] was 0.886 (inactive) and the fold change [5, 13] was 0.548. The cell count [5, 14] was 6240, the cell count [5, 15] was 7040 and the z-score [6, 16] was -0.56 (inactive). For the same molecule, the z-score [6, 17] was -1.56, the viability [7, 18] was 123% (inactive) and the viability [7, 19] was 120% (inactive). The viability [7, 20] was 94.3% (active), the viability [7, 21] was 101% (inactive) and the viability [7, 22] was 122% (inactive). The viability [7, 23] was 109% (inactive), the viability [7, 24] was 99.4% (active) and the viability [7, 25] was 105% (inactive). For the same molecule, the viability [7, 26] was 119% (inactive), the viability [7, 27] was 112% (inactive) and the viability [7, 28] was 91.8% (active). For the same molecule, the viability [7, 29] was 102% (inactive), the viability [7, 30] was 124% (inactive) and the viability [7, 31] was 117% (inactive). For the same molecule, the viability [7, 32] was 94% (active), the viability [7, 33] was 99.5% (active) and the viability [7, 34] was 131% (inactive). For the same molecule, the viability [7, 35] was 124% (inactive), the viability [7, 36] was 96.6% (active) and the viability ([7]; at 0.0781 µM, OCI-P5x cells, without rucaparib) was 108% (inactive). For the same molecule, the viability ([7]; at 0.313 µM, OCI-C5x cells, with rucaparib 10 µM, 100% = cells with rucaparib alone) was 109% (inactive), the viability ([7]; at 0.313 µM, OCI-C5x cells, without rucaparib) was 131% (inactive) and the viability ([7]; at 0.313 µM, OCI-P5x cells, with rucaparib 20 µM, 100% = cells with rucaparib alone) was 88.3% (active). For the same molecule, the viability ([7]; at 0.313 µM, OCI-P5x cells, without rucaparib) was 95.6% (active), the viability ([7]; at 1.25 µM, OCI-C5x cells, with rucaparib 10 µM, 100% = cells with rucaparib alone) was 101% (inactive) and the viability ([7]; at 1.25 µM, OCI-C5x cells, without rucaparib) was 121% (inactive). The viability ([7]; at 1.25 µM, OCI-P5x cells, with rucaparib 20 µM, 100% = cells with rucaparib alone) was 84.7% (active), the viability ([7]; at 1.25 µM, OCI-P5x cells, without rucaparib) was 90.7% (active) and the viability ([7]; at 5 µM, OCI-C5x cells, with rucaparib 10 µM, 100% = cells with rucaparib alone) was 85.7% (active). For the same molecule, the viability ([7]; at 5 µM, OCI-C5x cells, without rucaparib) was 119% (inactive), the viability ([7]; at 5 µM, OCI-P5x cells, with rucaparib 20 µM, 100% = cells with rucaparib alone) was 35.5% (active) and the viability ([7]; at 5 µM, OCI-P5x cells, without rucaparib) was 75.3% (active).

In the case of `COc1cc2c(cc1Cc1cccc(Cl)c1F)c(=O)c(C(=O)O)cn2[C@H](CO)C(C)C`, the outcome [1] is reported as “inactive”, the AC50 [2] is reported as 20.9 µM (active) and the AC50 [3] is reported as 26.3 µM (active).

In the case of `Cc1ccc(-n2[nH]c(C)c(N=Nc3cccc(-c4cccc(C(=O)O)c4)c3O)c2=O)cc1C`, the outcome [1] is reported as “inactive”, the outcome [8] is reported as “inactive” and the AC50 [2] is reported as 10.5 µM (active). The outcome [3] was “inactive”, the outcome [4] was “inactive” and the fold change [5, 12] was 0.913 (inactive). For the same molecule, the fold change [5, 13] was 1.1, the cell count [5, 14] was 6690 and the cell count [5, 15] was 7330. For the same molecule, the z-score [6, 16] was -0.18 (inactive) and the z-score [6, 17] was -0.0982.

For `NS(=O)(=O)c1ccc(NC2=CC(=O)c3ccccc3C2=O)cc1`, the outcome [1] was “inactive”, the AC50 [8] was 5.9 µM (active) and the AC50 [9] was 11.8 µM (active). For the same molecule, the AC50 [2] was 5.9 µM (active) and the AC50 [3] was 20.9 µM (active).

For `Cc1c(C)n(Cc2ccc(-c3ccccc3C(=O)O)cc2)c2ccc(C(=O)N[C@@H](C)c3ccc([N+](=O)[O-])cc3)cc12`, the AC50 [10] was 0.0372 µM (active).

With `O=C(O)c1ccc(CCCc2ccc(OCCc3ccc(F)cc3)cc2)o1` the outcome [8] was “inactive”.

With `O=C(Nc1cccnc1)N1CCC(Cc2cccc(Oc3ccc(C(F)(F)F)cn3)c2)CC1` the outcome [1] was “inactive”, the outcome [4] was “inactive” and the fold change [5, 12] was 1.36 (inactive). For the same molecule, the fold change [5, 13] was 0.837, the cell count [5, 14] was 4250 and the cell count [5, 15] was 3120. The SSMD [11] was 3.05, the cell count [11] was 7690 and the plate-normalised HSF1 focus index [11] was 1.19 (inactive). For the same molecule, the z-score [6, 16] was -0.261 (inactive), the z-score [6, 17] was -0.332 and the viability [7, 18] was 111% (inactive). For the same molecule, the viability [7, 19] was 123% (inactive), the viability [7, 20] was 110% (inactive) and the viability [7, 21] was 110% (inactive). For the same molecule, the viability [7, 22] was 108% (inactive), the viability [7, 23] was 129% (inactive) and the viability [7, 24] was 111% (inactive). The viability [7, 25] was 99.8% (active), the viability [7, 26] was 128% (inactive) and the viability [7, 27] was 120% (inactive). The viability [7, 28] was 112% (inactive), the viability [7, 29] was 102% (inactive) and the viability [7, 30] was 116% (inactive). For the same molecule, the viability [7, 31] was 118% (inactive), the viability [7, 32] was 105% (inactive) and the viability [7, 33] was 102% (inactive). The viability [7, 34] was 114% (inactive), the viability [7, 35] was 117% (inactive) and the viability [7, 36] was 103% (inactive).
